What follows are sequences tested on VDR:RXRa (NR concentration 270 nM, RXRa partner concentration 90 nM) (assay: PBM binding z-score (relative to random genomic background probes); higher = stronger binding; sequences stand for … in GC…GCGATTGACAGCGTAGAATGAAGG).
Protocol: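 Protein-binding microarray (Agilent 4x180K custom design, double-stranded 60-nt probes: 5' GC cap, 34-nt variable region, 24-nt constant primer region; full probe sequence given). Purified or IVT nuclear receptor:RXRα heterodimers (3:1 NR:RXRα, mostly 270:90 nM) or homodimers were incubated for 1 h in PBS with 2% milk and no ligand, then detected with Alexa488 antibodies. Fluorescence from o1-orientation probes (~5 replicates averaged) was converted to z-scores against 500 random hg19 background probes. Variable regions are seed direct-repeat (DR0–DR5) sites, all their single-nucleotide variants and half-site ablations.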

Sequence	PBM binding z-score
TCTAGTTGGTCAAATGTCACACACTCGAAATGCG	1.44
TCAGACAGGTGAAGGTAAGTCAGGTACGCAGTCG	0.301
CCGACTGGGGCAGAAAGGTTATCATACCATCCGG	0.932
GCTGCTAGGTCAACTGATGGTCAGATAAAGCTCG	1.82
TCTTGTAGATCAATATAGGTTAAGAAAGTGCGCT	1.24
CGAACTAGGTCAGAACAGGCCAGTGAAGGATGAT	0.281
CCGACTGGGGCAAGCTTACCATAACGCACAGCCA	-0.753
ATCGAAAGGTCGAAGGTGATTATACCCACCCGAA	2.61
TCAGACAGGTGAAGGTAGCTCAGGTACGCAGTCG	0.353
ATCTCTAGGTAAACGTTCAGTGAATCCCGAGGAT	-0.107
CTCGAAATGTCGTGCTCAGGTGAGTATACCAAAC	0.0153
CCTTACGGGTCAATGACAGGTTATAGCATTTGGA	3.29
AGCCAAAGTTCATCTAGGTAACGTAAGATATGCT	4.48
CCTCGGAGGACAGAAGGTCAGTGCTGTCCGCTTT	0.863
GGAACGAGGGCATTCGAGCTGATAGCATGGCGAT	0.809
TTACCAAGGTGTGCTGAGGTCGTTGATCCAACTC	2.39
AGTCAAAGTTCACTAGGTAACGAAAGATTCAGCT	3.25
ATATGTAGGTTGCATCCGGGTCATTCAGGCTATG	3.47
CCAACTGGGGCAGAAAGGTTACCATACCATCCGG	0.976
CGTCATAGTTCAACTAAGGTAACGTAAAGCACGC	2.59

Sequence	PBM binding z-score
TCTTGTAGATCAGCAGGGTAAGAAAGCTGGCCAA	0.195
AGAATGAGGTTATACGTAGCTCAGGGAAGAAAGT	1.2
AGAATGAGGTTACCAAAGATCAGGGTAACGCTTG	1.6
CATACAGGGTCAGCTAGGACAGAGTAGGGACGGC	4.03
CCGAGTAGGTAATGGGGCATTCAGGCAACGGTGA	-0.509
AGTCAAAGTTCATTAGGTAACGTAAGATTCAGCT	4.72
CCTATTAGTTGACCATAAGCGCAACCGAAGCTCG	1.05
AGAACGAGGGCAATGAGTTGGTAGCACGGGTGGC	4.09
ATTATTAGTTGAGACGAGGGCAACCGATAGGTTG	1.29
CCTACTGGGCCAAGATCATTGATCAGTCAAAGCA	-0.601
ATATGTAGGTTACATCCGTGTCATTCAGGCTATG	1.4
ACTAGTTGGTCAGCTGAGGTCACACGCAATTCGG	4.46
TCGAGTAGGTTAGGGGCACTCAGAATGGCGTCGA	-0.143
CGAGACAGGTGAAAGGTAACTCAGTCTGGTACGC	0.633
TCATATAGGTAAAAGGTGAAGGTCGGTGTGGTAA	1.92
TCATATAGGTAAAGGTGAAAGACGAACGATATGA	0.914
ACTAGCAGGCCAAGGGTCACACAAGATTAGTCCG	3.53
TCCAGTTGGTCACGGAGGTCACACACGACGGGTA	5.75
CGAACTAGGTCAAGGAGAGTGAATCTCCGCACGC	1.33
ATCGAAAGGTCGAAGAGGTGAGTATACACCGTTT	4.47
